# Results as given in PubChem BioAssay AID1794835 (Parasite Biology Lab, Institute for Biomedicine and …, 2023).
# Out of some 2,500 compounds screened, about 45 (2%) were called active. Rule as the data show it: active = inhibition mostly above about 45% (no sharp cut-off); inactive = mostly below about 37%. The sample as a whole holds a higher share of actives than the screen did.
# Experiment: anti-Giardia activity of synthetic compounds – Compounds Australia Scaffold Library subset, 24/48 h, primary screen (AID 1794835);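 as to inhibition: 0% = parasite counts in DMSO vehicle wells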
# Details: Giardia lamblia BRIS/91/HEPU/1279 trophozoite counts, imaging, at 10 µM
# [1] = measured here: growth inhibition at 24 h, stronger effect = higher value
smiles,measurement,setting,value
Cc1ccccc1C(=O)Nc1cnc(N2CCNCC2)c(C(=O)N(C)Cc2ccccc2)c1,inhibition,stronger effect = higher value,15.2% (inactive)
same,inhibition,[1],10.2%
CCC(=O)N1CCC(Oc2ccc(C(=O)N3CCOCC3)cn2)CC1,inhibition,,inactive
Cc1nnc2n1CCN(C(=O)c1cc(Br)c[nH]1)C2,inhibition,,inactive
COc1cc(N2CCn3c(nc4cc(Cl)ccc43)C2)ccc1NC(=O)COc1ccccc1,inhibition,,inactive
COc1c(C)cnc(Cn2cnc([N+](=O)[O-])c2)c1C,inhibition,stronger effect = higher value,83% (active)
same,inhibition,[1],25.8%
Cc1noc(-c2c(C)sc(C)c2S(=O)(=O)NCc2ccccc2)c1C,inhibition,stronger effect = higher value,30.5% (inactive)
Cc1ccc(C(=O)N2CCC(Oc3ncccc3C(=O)N3CCCCC3)C2)c(C)c1 (configuration not stated),outcome,,inactive
same,inhibition,[1],0.6%
COc1ccc2oc(-c3noc(C(NC(=O)c4ccco4)C(C)C)n3)c(C)c2c1 (configuration not stated),inhibition,stronger effect = higher value,9.9% (inactive)
same,inhibition,[1],18.3%
Cc1ccc2oc(-c3noc(C(=O)NCC4CCCO4)n3)c(C)c2c1 (configuration not stated),outcome,,inactive
same,inhibition,[1],2%
COc1ccc2oc(-c3noc(C(=O)NCCN4CCCCCC4)n3)c(C)c2c1,inhibition,stronger effect = higher value,56.6% (active)
same,inhibition,[1],11.6%
Cc1cccc(-c2nc(Cn3nnc(C(=O)Nc4ccc5c(c4)OCCO5)c3N)c(C)o2)c1,inhibition,,inactive
CCOc1ccc(CCNC(=O)c2ccc3c(c2)nc2n3CCOC2)cc1OCC,inhibition,stronger effect = higher value,79.8% (active)
same,inhibition,[1],27.2%
CSc1ccc(CCNC(=O)c2ccc3c(c2)nc2n3CCOC2)cc1,inhibition,stronger effect = higher value,12.8% (inactive)
CCOc1ccc(CCNC(=O)c2c(C)oc3c2C2=NCCN2C=N3)cc1OCC,inhibition,stronger effect = higher value,17.8% (inactive)
Cc1ccc(-c2nc3ccccc3n2Cc2cccc(F)c2)o1,inhibition,stronger effect = higher value,16.3% (inactive)
same,inhibition,[1],22.1%
COc1ccc(C2(C(=O)N3CCC(Cc4nc(-c5ccc(F)cc5)no4)CC3)CC2)cc1,outcome,,inactive
same,inhibition,[1],11.4%
C=CCn1c(SCC(=O)N2CCCCC2)nc2scc(-c3ccco3)c2c1=O,inhibition,stronger effect = higher value,5.6% (inactive)
same,inhibition,[1],6.8%
CCCCn1nnnc1CN1CCCC1Cn1cncn1 (configuration not stated),outcome,,inactive
same,inhibition,[1],2%
O=C(Nc1ccn(Cc2cccnc2)n1)c1ccc2n[nH]nc2c1,inhibition,,inactive
O=C(Cc1csc2nc(-c3ccccc3)cn12)Nc1ccc(Cl)cc1,inhibition,stronger effect = higher value,67.7% (active)
same,inhibition,[1],47.6%
O=C(Cn1nccc1-c1ccncc1)Nc1ccc(Cl)cc1,inhibition,,inactive
O=C(Cc1csc2nc(-c3ccccc3)cn12)NCCc1cccs1,outcome,,inactive
same,inhibition,[1],0.1%
Cc1oc(-c2cccs2)nc1Cn1cccn1,inhibition,,inactive
O=C(Cc1noc(-c2ccoc2)n1)NC1CCCCC1,inhibition,stronger effect = higher value,3.1% (inactive)
same,inhibition,[1],4.9%
Cc1ccc(CNC(=O)c2ccc3nn(CC(=O)N(C)c4ccccc4)c(=O)n3c2)cc1,inhibition,,inactive
Cc1ccc(C)c(-c2cc3c4nn(CC(=O)N(C)c5ccc(F)cc5)c(=O)n4ccn3n2)c1,inhibition,stronger effect = higher value,96.3% (active)
same,inhibition,[1],79.6%
O=C(Cn1nc2c3cc(-c4ccccc4)nn3ccn2c1=O)N1CCCc2ccccc21,inhibition,,inactive
O=S(=O)(Cc1ccc(C(F)(F)F)cc1)Cc1noc(C2CC2)n1,outcome,,inactive
same,inhibition,[1],12.6%
CCc1nccn1CC1CCCN1 (configuration not stated),outcome,,inactive
same,inhibition,[1],0.2%
Cc1ccc(N2C(=O)N[C@@H]3C[C@]2(C)Oc2c(O)cc(C(C)(C)C)cc23)cc1C,inhibition,,inactive
Cc1c(-c2nc(-c3ccccc3)no2)nnn1-c1cccc(Cl)c1,inhibition,,inactive
Cc1ccc(NC(=O)Cc2nc(-c3ccc4c(c3)CC(=O)N4C)cs2)cc1,inhibition,stronger effect = higher value,10% (inactive)
same,inhibition,[1],9.8%
Cc1ccc(C)c(NC(=O)Cc2nc(Cn3cnc([N+](=O)[O-])c3)cs2)c1,inhibition,stronger effect = higher value,59.9% (active)
same,inhibition,[1],8.45%
CN(C)C(=O)Cc1nc(CN2CCc3c(ncn3C)C2)cs1,outcome,,inactive
same,inhibition,[1],1.4%
Cc1nc(C2(NC(=O)CCc3ncc(-c4ccccc4F)o3)CCCCC2)no1,inhibition,,inactive
Cc1ccc(NC(=O)c2nnc(C3CCCN3C(=O)NC3CCCC3)s2)cc1 (configuration not stated),inhibition,stronger effect = higher value,4.4% (inactive)
same,inhibition,[1],1%
CCN(Cc1cccs1)C(=O)CN1CCC(n2c(=O)[nH]c3ccccc32)CC1,inhibition,,inactive
CN1CCN(CCNC(=O)CN2C(=O)C3CCCCN3c3ccc(C(=O)N4CCCC4)cc32)CC1 (configuration not stated),inhibition,stronger effect = higher value,13% (inactive)
same,inhibition,[1],11.7%
O=C(CN1C(=O)COc2ccc(C(=O)N3CCCCC3)cc21)NCc1ccccc1,inhibition,,inactive
Cc1ccc(NC(=O)CN2C(=O)C3CCCCN3c3ccc(C(=O)N4CCCC4)cc32)cc1 (configuration not stated),inhibition,stronger effect = higher value,62.4% (active)
same,inhibition,[1],35.5%
O=C(NCCCN1CCN(c2ccccc2)CC1)c1noc2c1CCCCC2,inhibition,stronger effect = higher value,9.7% (inactive)
Cc1cccc(CC(=O)N2CCN(c3nc4cccnc4n(Cc4ccccc4)c3=O)CC2)c1,inhibition,stronger effect = higher value,38.8% (inactive)
same,inhibition,[1],12.1%
CCN1CCCc2cc(C(=O)N3CCOCC3)sc21,inhibition,,inactive
Cc1nccc2[nH]c(=O)c(C(=O)NCCCN(C)C3CCCCC3)cc12,outcome,,inactive
same,inhibition,[1],0.2%
CCC1Cn2c(C(=O)NCCN(C)C3CCCCC3)cc3cccc(c32)O1 (configuration not stated),inhibition,stronger effect = higher value,53.7% (active)
same,inhibition,[1],13.8%
Cc1cc(C)c2c(=O)n(CC(=O)Nc3ccc(Br)cc3)c(=O)n(C)c2n1,outcome,,inactive
same,inhibition,[1],4.9%
CCC1CCCCN1C(=O)Cn1c(C(=O)OC)cc2occc21 (configuration not stated),inhibition,stronger effect = higher value,8.8% (inactive)
Cc1cc2n(n1)CCCN2CC(=O)N1CCN(c2cccc(Cl)c2)CC1,inhibition,stronger effect = higher value,5.3% (inactive)
CC(C)C(=O)N1CCN(c2nc3ccccc3c3nnc(-c4cccs4)n23)CC1,inhibition,,inactive
CCc1nnc2c3ccccc3nc(N3CCN(c4cccc(Cl)c4)CC3)n12,inhibition,stronger effect = higher value,73.1% (active)
same,inhibition,[1],33.5%
O=C1CC(C(=O)N2CCN(c3ccccc3F)CC2)CN1Cc1ccccc1 (configuration not stated),inhibition,,inactive
COc1cccc(CCC(=O)N2CCCC(c3nnc4n3CCCCC4)C2)c1 (configuration not stated),inhibition,stronger effect = higher value,2.6% (inactive)
same,inhibition,[1],2.1%
O=c1c2cnc(N3CCCCC3)nc2ccn1CCc1ccccc1,inhibition,,inactive
O=C(c1ccco1)N1CCC(NS(=O)(=O)c2ccc(Cl)cc2)CC1,outcome,,inactive
same,inhibition,[1],0.2%
O=C(Nc1ccccc1)c1cc(-c2cccs2)n(C2CCS(=O)(=O)C2)n1 (configuration not stated),inhibition,stronger effect = higher value,1.7% (inactive)
same,inhibition,[1],9.1%
Cc1cccc(-c2noc(Cn3cccn3)n2)c1,outcome,,inactive
same,inhibition,[1],3.8%
Cc1ccc(S(=O)(=O)NC2CCN(C(=O)Cc3ccc(Br)cc3)CC2)cc1,inhibition,stronger effect = higher value,3.1% (inactive)
same,inhibition,[1],2%
O=C(C1CCN(S(=O)(=O)c2ccccc2)CC1)N1CC=C(c2ccccc2)CC1,outcome,,inactive
same,inhibition,[1],1%
Cc1ccnc(N2CCCC(C(=O)NC3CCCC3)C2)n1 (configuration not stated),inhibition,stronger effect = higher value,10.9% (inactive)
same,inhibition,[1],2.5%
Cc1ccnc(N2CCCC(C(=O)N3CC=C(c4ccccc4)CC3)C2)n1 (configuration not stated),inhibition,stronger effect = higher value,46.1% (active)
same,inhibition,[1],18%
CC(NC(=O)Cc1csc(Cc2ccccn2)n1)c1ccc(F)cc1 (configuration not stated),outcome,,inactive
same,inhibition,[1],5.1%
O=c1c2ccsc2ncn1Cc1nc(Cc2ccccc2)no1,inhibition,,inactive
Cc1ncc([N+](=O)[O-])n1Cc1csc(Cc2ccccc2)n1,inhibition,stronger effect = higher value,67% (active)
same,inhibition,[1],30.1%
O=C(Cc1ccccc1)NCc1nc(-c2ccc3c(c2)nnn3C2CCCC2)no1,inhibition,,inactive
O=C(NCc1cccc(C(F)(F)F)c1)C1CCCN(c2nccnc2Oc2ccccc2)C1 (configuration not stated),inhibition,stronger effect = higher value,15.6% (inactive)
COc1ccc(CNC(=O)N2CCC(c3ccn4ncc(C(=O)N5CCOCC5)c4c3)CC2)cc1,inhibition,stronger effect = higher value,0.7% (inactive)
same,inhibition,[1],3.8%
CCCCN(CCCC)S(=O)(=O)c1ccc2c(c1)CCCC(=O)N2,inhibition,stronger effect = higher value,27.2% (inactive)
same,inhibition,[1],13.8%
COCCCN(Cc1ccco1)C(=O)Cn1cnc2onc(-c3ccc(Cl)cc3)c2c1=O,inhibition,,inactive
CCCn1nc(C(=O)N2CCCN(C(C)=O)CC2)ccc1=O,inhibition,,inactive
NCc1c2n(c(=O)n(CC(=O)Nc3ccc4c(c3)OCCO4)c1=O)CCCCC2,inhibition,,inactive
CCNS(=O)(=O)c1cc(-c2ccc(=O)n(CC)n2)sc1C,inhibition,,inactive
Cc1sc(-c2ccc(=O)[nH]n2)cc1S(=O)(=O)NCc1cccnc1,inhibition,,inactive
Cc1sc(C(=O)N2CCCC2)c2ncnc(NCc3ccc(F)c(Cl)c3)c12,inhibition,stronger effect = higher value,23.9% (inactive)
same,inhibition,[1],14.4%
CCc1nc(-c2cc(S(=O)(=O)NCc3ccc(F)c(Cl)c3)c(C)s2)cs1,inhibition,stronger effect = higher value,43.9% (active)
same,inhibition,[1],15.2%
Cc1cccc(CNS(=O)(=O)c2cc(-c3csc(C)n3)sc2C)c1,inhibition,stronger effect = higher value,63.6% (active)
same,inhibition,[1],21.2%
CCc1nc(-c2cc(S(=O)(=O)NCc3ccccc3)c(C)s2)no1,inhibition,,inactive
CN1CCN(CC2CCN(C(=O)Cc3cccc4ccccc34)CC2)CC1,inhibition,stronger effect = higher value,17.7% (inactive)
COc1cccc(Nc2nc(N3CCN(c4ccccc4)CC3)nc3c2cnn3C)c1,inhibition,stronger effect = higher value,5.8% (inactive)
same,inhibition,[1],6.1%
Fc1cccc(Nc2c3c(nc4ccccc24)CCC3)c1,inhibition,stronger effect = higher value,55.5% (active)
same,inhibition,[1],2.3%
COc1cccc(-c2noc(Nc3cccc(C)c3)n2)c1,outcome,,inactive
same,inhibition,[1],3.1%
COc1cccc(Nc2c3c(nc4ccccc24)CCC3)c1,inhibition,stronger effect = higher value,62.3% (active)
same,inhibition,[1],22%
CCc1cccc(NC(=O)C2CCCN(S(=O)(=O)c3c(C)noc3C)C2)c1 (configuration not stated),outcome,,inactive
same,inhibition,[1],13.3%
O=C1CSCN1CC(=O)N1CCCCC1c1cc2ccccc2[nH]1 (configuration not stated),inhibition,,inactive
COc1ccc(C2=Nc3ccccc3N(Cc3cccc(F)c3)C(=O)C2)cc1,inhibition,stronger effect = higher value,30.2% (inactive)
same,inhibition,[1],8.7%
COc1ccc(C2=Nc3ccccc3N(CC(=O)Nc3cccc(F)c3)C(=O)C2)cc1,inhibition,stronger effect = higher value,40.3% (active)
same,inhibition,[1],12.6%
COc1ccc(-n2ccn(CC(=O)Nc3cccc(F)c3)c2=O)cc1,inhibition,,inactive
CNC(=O)N1C[C@@H](CN(C)C)[C@@H](C2CCN(CCC(C)C)CC2)C1,outcome,,inactive
same,inhibition,[1],13.1%
COc1ccc(CNS(=O)(=O)c2ccc3onc(C(=O)N4CCCCC4)c3c2)cc1OC,outcome,,inactive
same,inhibition,[1],3.7%
CC(=O)c1c(C)[nH]c(C(=O)Nc2nc(-c3ccco3)c(-c3ccco3)s2)c1C,inhibition,stronger effect = higher value,52.8% (active)
same,inhibition,[1],25%
O=C(Nc1nc(-c2ccco2)c(-c2ccco2)s1)c1ccccc1,inhibition,stronger effect = higher value,71.2% (active)
same,inhibition,[1],27.2%
O=C(NCc1ccccc1)c1cc(-c2ccco2)on1,inhibition,,inactive
Cc1ccc(NC(=O)c2ncoc2-c2ccco2)cc1Cl,inhibition,,inactive
CCN1CCc2nc(NC(=O)c3ccccc3)sc2C1,inhibition,,inactive
